Sampled rows, rich in hits. Any-hit rate of the full collection: about 8%.
KB-V1 MDR tox = kills drug-selected multidrug resistant KB-V1 cells. KB-V1 MDR cells viability, CellTiter-Glo, 72 h. Potency, µM (doses to about 46.1 µM), actives largely listed as cytotoxic. 3.4% of 400,000 active. AID 1347076; note: % is set by controls: 0 for no effect and ±100 for the full control effect; nearly all actives have a fitted effect of over 60% in size
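Luminescent ATP read-out (CellTiter-Glo, 10 min) measures survival of drug-selected KB-V1 MDR cells after 72 h, 37 degrees C compound exposure. Medium: phenol-red-free DMEM, 10% FBS. Values from fitted concentration-response curves.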
MCF10A rereplic = inducers of DNA re-replication in MCF 10A breast cells; MCF 10A DNA re-replication, Hoechst nuclear intensity, 48 h; Potency, µM (titrated, usually from 46.1 µM), without a hit: at the highest dose activity, positive = re-replication, hits mostly activators; 2.9% of 350,000 active; note: % of control where 0% means no effect; nearly all actives have a fitted effect of over 50% in size
SW480 rereplic = inducers of DNA re-replication in SW480 colon cancer cells | SW480 DNA re-replication, Hoechst DNA content imaging, 48 h | Potency, µM (top dose mostly 46.1 µM), for the others: at the top dose re-replication activation, actives largely listed as activators | 1.8% of 340,000 active | AID 624297; note: % of control where 0% means no effect; nearly all actives have a fitted effect of over 55% in size
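Quantitative HTS format with DMSO vehicle controls; 48 hr drug incubation at 37 C, then 40 min Hoechst staining and scanning imager measurement at 405 nm excitation.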
HT1080 IDH1KD tx = kills HT-1080 cells with IDH1 knockdown; HT-1080 IDH1 knockdown viability, ATP luminescence, 48 h; Potency, µM (doses to about 46.1 µM), for the others: at the highest dose activity, negative = toxicity, hits mostly cytotoxic; 2% of 360,000 active;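 note: 0% = DMSO wells and -100% = cell-free medium wells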
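HT-1080-IDH1KD cells (IDH1 knocked down), 750/well in RPMI with 5% FBS, treated with compound 48 h at 37 degrees C. Viability by CellTiter-Glo luminescence, normalised to DMSO and no-cell wells; concentration-response curves classed.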
HT1080-NT tox = kills 2HG-producing HT-1080-NT fibrosarcoma cells; HT-1080-NT fibrosarcoma viability, CellTiter-Glo ATP luminescence, 48 h; Potency, µM (top dose mostly 46.1 µM), without a hit: at the top dose activity, negative = less viability, most hits filed as cytotoxic; 1.6% of 360,000 active; AID 686970;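 note: NT is the 2HG producing partner of a matched IDH1 knockdown line; 0% = DMSO-treated cells and -100% = media-only wells without cells; nearly all actives have a fitted effect of over 55% in size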
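Toxicity toward the 2HG-producing NT line was scored as %Activity, normalised to DMSO and no-cell wells, from CellTiter-Glo luminescence after 48 hours' treatment.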
KB-3-1 cytotox = KB-3-1 parental cell cytotoxicity. AID 1347075. 1.4% of 400,000 active. Potency, µM (highest dose often 46.1 µM), actives largely listed as cytotoxic. KB-3-1 viability, CellTiter-Glo ATP luminescence, 72 h; note: % is set by controls: 0 for no effect and ±100 for the full control effect; nearly all actives have a fitted effect of over 60% in size
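KB-3-1 cells, DMEM (no phenol red) + 10% FBS; compound by pin transfer, 72 h, 37 °C. Readout: CellTiter-Glo luminescence after 10 min. Data normalized, curve-fitted.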
Active calls of the source: *. Calls come from the whole dose curve; as a rule, active = well fitted curve in the direction sought with a large enough effect; inconclusive = small, poorly fitted or top-dose-only effect, or another doubt; inactive = no such curve, though single readings can be large; an effect the other way counts as inactive or inconclusive. Potency is the fitted concentration of half-maximal effect.

Results for CCOC(=O)c1cccc(NC(=O)C(C)n2nc(C)c3c(C)n(-c4ccccc4)nc3c2=O)c1 (stereo not drawn) ?
KB-V1 MDR tox: inactive; KB-3-1 cytotox: inactive

Results for O=[N+]([O-])c1cccc(COc2ccccc2CO)c1 ?
KB-V1 MDR tox: inactive; HT1080 IDH1KD tx: 11%; HT1080-NT tox: 7%; KB-3-1 cytotox: inactive

What do the screens show for `COc1ccc(CNC(=O)C2Cc3c(-c4ccccc4Oc4ccccc4)ccnc3O2)cc1OC` (stereo not drawn)?
KB-V1 MDR tox: 15µM*; HT1080 IDH1KD tx: -20%; HT1080-NT tox: inconclusive; KB-3-1 cytotox: inconclusive

What do the screens show for `O=C1c2ccccc2C(=O)N1CCCCN(C(=O)c1cc([N+](=O)[O-])cc([N+](=O)[O-])c1)c1ccc(Cl)cc1`?
KB-V1 MDR tox: inactive; MCF10A rereplic: 3%; SW480 rereplic: 8%; HT1080 IDH1KD tx: 11%; HT1080-NT tox: 14%; KB-3-1 cytotox: inactive

What do the screens show for `CCCCC(=O)Nc1cccc(NC(=S)NC(=O)C(C)C)c1`?
KB-V1 MDR tox: 21µM*; MCF10A rereplic: 2%; SW480 rereplic: -13%; HT1080 IDH1KD tx: 5%; HT1080-NT tox: 3%; KB-3-1 cytotox: inactive

What do the screens show for `CSc1ccc(CN(C)C(=O)CNC(=O)c2ccc3c(c2)OCO3)cc1`?
KB-V1 MDR tox: 21µM*; MCF10A rereplic: 14%; SW480 rereplic: -4%; HT1080 IDH1KD tx: 14%; HT1080-NT tox: 2%; KB-3-1 cytotox: inactive

How did CCN(CC)C(=O)c1sc2c(c1C)c(=O)n(Cc1ccccc1)c(=O)n2Cc1c(C)cc(C)cc1C do in these assays?
KB-V1 MDR tox: inactive; KB-3-1 cytotox: inactive

Results for Cc1cccc(NC(=S)/N=C(\N)Nc2nc(C)c3ccccc3n2)c1 ?
KB-V1 MDR tox: inconclusive; MCF10A rereplic: 28%; SW480 rereplic: -8%; HT1080 IDH1KD tx: -27%; HT1080-NT tox: -21%; KB-3-1 cytotox: inconclusive

Results for O=C(c1ccccc1)c1cc([N+](=O)[O-])ccc1N1CCCC1 ?
KB-V1 MDR tox: inactive; MCF10A rereplic: inconclusive; SW480 rereplic: 11%; HT1080 IDH1KD tx: -19%; HT1080-NT tox: -7%; KB-3-1 cytotox: inconclusive

Results for CC(=O)Nc1ccc2c(c1)CCc1ccccc1-2 ?
KB-V1 MDR tox: inactive; MCF10A rereplic: 6%; SW480 rereplic: -4%; HT1080 IDH1KD tx: -3%; HT1080-NT tox: -5%; KB-3-1 cytotox: inactive

Results for CCOc1cc(/C=C2/C(=O)ON=C2C)ccc1OCc1ccccc1 ?
KB-V1 MDR tox: inactive; MCF10A rereplic: inconclusive; SW480 rereplic: inconclusive; HT1080 IDH1KD tx: 1%; HT1080-NT tox: 11%; KB-3-1 cytotox: inactive

How did COc1ccc(CCNC(=O)c2ccc3c(c2)N=C(C)c2cc(C)ccc2S3)cc1OC do in these assays?
KB-V1 MDR tox: inactive; KB-3-1 cytotox: inactive

Results for c1ccc2c(N3CCCCC3)nc(N3CCOCC3)nc2c1 ?
KB-V1 MDR tox: inactive; MCF10A rereplic: 0%; SW480 rereplic: 12%; HT1080 IDH1KD tx: -2%; HT1080-NT tox: 21%; KB-3-1 cytotox: inactive

Results for Cc1ccc(-c2cc(=O)c3cc(C)ccc3[nH]2)cc1 ?
KB-V1 MDR tox: inconclusive; MCF10A rereplic: inconclusive; SW480 rereplic: 21µM*; HT1080 IDH1KD tx: 21µM*; HT1080-NT tox: inconclusive; KB-3-1 cytotox: 9.2µM*

How did Cc1ccc(C)c(Cn2c3ccccc3c3cnn(CC(=O)NC4CCC(C)CC4)c(=O)c32)c1 (stereo not drawn) do in these assays?
KB-V1 MDR tox: inactive; KB-3-1 cytotox: inactive

How did Cc1ccc(S(=O)(=O)N2CCc3cc(C(=O)Nc4c(F)cccc4F)ccc32)cc1 do in these assays?
KB-V1 MDR tox: inactive; KB-3-1 cytotox: inactive

How did CC(C)(C)c1ccc(C(=O)NCCCN2CCN(CCCNC(=O)c3ccc(C(C)(C)C)cc3)CC2)cc1 do in these assays?
KB-V1 MDR tox: 18µM*; MCF10A rereplic: 16µM*; SW480 rereplic: inconclusive; HT1080 IDH1KD tx: inconclusive; HT1080-NT tox: 18µM*; KB-3-1 cytotox: inconclusive

How did O=C(N/N=C/c1cccs1)c1cccc2cc[nH]c12 do in these assays?
KB-V1 MDR tox: 21µM*; MCF10A rereplic: 20%; SW480 rereplic: 0%; HT1080 IDH1KD tx: 16µM*; HT1080-NT tox: inconclusive; KB-3-1 cytotox: inactive

Results for CCn1c(C(=O)N2CCC(Cc3ccccc3)CC2)cc2sccc21 ?
KB-V1 MDR tox: inactive; MCF10A rereplic: 21µM*; SW480 rereplic: 1%; HT1080 IDH1KD tx: -5%; HT1080-NT tox: 1%; KB-3-1 cytotox: inactive

How did Cc1ccc(NC(=O)C(OC(=O)c2ccc(C=O)cc2)c2ccccc2)cc1Cl (stereo not drawn) do in these assays?
KB-V1 MDR tox: inactive; MCF10A rereplic: -18%; SW480 rereplic: inconclusive; HT1080 IDH1KD tx: 23µM*; HT1080-NT tox: inconclusive; KB-3-1 cytotox: inactive

How did CCOC(=O)c1c(-c2ccc(C)o2)csc1NC(=O)CN1CCN(CC)CC1 do in these assays?
KB-V1 MDR tox: inactive; MCF10A rereplic: 18%; SW480 rereplic: -6%; HT1080 IDH1KD tx: inconclusive; HT1080-NT tox: inconclusive; KB-3-1 cytotox: inactive

What do the screens show for `O=C(Nc1ccccc1)C1=C(c2ccccc2)S(=O)(=O)CCS1(=O)=O`?
KB-V1 MDR tox: inactive; MCF10A rereplic: inconclusive; SW480 rereplic: 1.3µM*; HT1080 IDH1KD tx: 3.3µM*; HT1080-NT tox: 23µM*; KB-3-1 cytotox: inconclusive

Results for Cc1c(C(=O)Nc2nonc2-c2ccc(F)cc2)oc2ccc(F)cc12 ?
KB-V1 MDR tox: inconclusive; MCF10A rereplic: -1%; SW480 rereplic: 5%; HT1080 IDH1KD tx: 21µM*; HT1080-NT tox: inconclusive; KB-3-1 cytotox: 18µM*

What do the screens show for `O=C(COC(=O)CNC(=O)c1ccc([N+](=O)[O-])o1)Nc1ncc(Cl)cc1Cl`?
KB-V1 MDR tox: inactive; MCF10A rereplic: inconclusive; SW480 rereplic: -3%; HT1080 IDH1KD tx: -2%; HT1080-NT tox: -1%; KB-3-1 cytotox: inactive

How did CCOC(=O)c1sc(=S)n(C)c1NC(=O)c1ccc(OC)cc1 do in these assays?
KB-V1 MDR tox: inactive; MCF10A rereplic: -1%; SW480 rereplic: 0%; HT1080 IDH1KD tx: 0%; HT1080-NT tox: 1%; KB-3-1 cytotox: inactive

Results for CC(=O)N1CCc2c(sc(NC(=O)c3ccc4c(c3)OCCO4)c2C#N)C1 ?
KB-V1 MDR tox: inconclusive; MCF10A rereplic: 15µM*; SW480 rereplic: 18µM*; HT1080 IDH1KD tx: 12µM*; HT1080-NT tox: 18µM*; KB-3-1 cytotox: inconclusive

What do the screens show for `CC(=O)N1CCN(c2ncnc3sc(-c4ccccc4)cc23)CC1`?
KB-V1 MDR tox: inactive; MCF10A rereplic: 14%; SW480 rereplic: -60%; HT1080 IDH1KD tx: -10%; HT1080-NT tox: 0%; KB-3-1 cytotox: inactive

What do the screens show for `CC1CCC2(CC1)NC(=O)N(CC(=O)NCCc1c[nH]c3ccccc13)C2=O` (stereo not drawn)?
KB-V1 MDR tox: inactive; MCF10A rereplic: inconclusive; SW480 rereplic: 6%; HT1080 IDH1KD tx: 8%; HT1080-NT tox: 13%; KB-3-1 cytotox: inactive

Compound activity as filed in PubChem BioAssay.
